Source: PubChem BioAssay
ADAM10 inh: inhibits human ADAM10; recombinant ADAM10, EDANS/DABCYL FRET peptide cleavage, 3 h; O14672; hit rate 0.62% among 370,000; inhibition, % at 7 µM; AID 720582;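 active = inhibition above a per-campaign cutoff equal to the mean of compounds falling between control-based bounds plus 3 SD, cut at about 20% in these data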
ADAM17 inh: ADAM17 inhibition, QFRET primary screen; hit rate 0.83% among 370,000; P78536; AID 720648; inhibition, % at 6.95 µM; recombinant ADAM17, EDANS/DABCYL FRET peptide cleavage;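 active = inhibition above the mean of compounds lying between control limits plus 3 SD, set per campaign, cut at about 8.5% in these data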
Target sequence (P78536 215-824 limits assumed): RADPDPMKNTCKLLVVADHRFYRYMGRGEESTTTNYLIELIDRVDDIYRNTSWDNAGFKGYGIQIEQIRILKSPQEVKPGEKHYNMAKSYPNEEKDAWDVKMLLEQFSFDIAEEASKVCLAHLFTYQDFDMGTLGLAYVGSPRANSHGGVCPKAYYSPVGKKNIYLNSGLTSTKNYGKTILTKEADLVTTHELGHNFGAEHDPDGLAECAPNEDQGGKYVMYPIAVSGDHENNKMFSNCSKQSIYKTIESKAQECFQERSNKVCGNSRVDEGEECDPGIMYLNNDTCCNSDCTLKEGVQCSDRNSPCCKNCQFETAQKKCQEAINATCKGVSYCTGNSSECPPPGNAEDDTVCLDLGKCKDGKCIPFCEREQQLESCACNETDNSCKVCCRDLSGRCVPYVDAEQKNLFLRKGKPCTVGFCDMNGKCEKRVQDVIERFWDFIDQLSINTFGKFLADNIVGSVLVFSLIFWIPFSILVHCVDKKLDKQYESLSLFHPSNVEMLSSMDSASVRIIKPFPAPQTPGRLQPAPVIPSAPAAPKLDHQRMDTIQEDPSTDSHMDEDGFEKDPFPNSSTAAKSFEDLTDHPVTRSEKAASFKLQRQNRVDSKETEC
NR3A LBD binder: modulators (binders) of human NR3A ligand-binding domain | Tm shift relative to glycine control, % at 25 µM | NR3A LBD differential scanning fluorimetry, Tm shift; 0% = protein alone, 100% = glycine-bound protein | hit rate 2.5% among 340,000 | AID 1259313;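 active = melting temperature shift of at least 10% of the positive control shift, at one fixed dose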
FAS-TE inh: inhibitors of human fatty acid synthase thioesterase domain | inhibition, % at 15 µM | AID 602261 | hit rate 0.67% among 360,000 | P49327 | recombinant FAS-TE, OMFH fluorogenic substrate, fluorescence endpoint;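 active = compounds whose normalised, plate-corrected inhibition of enzyme fluorescence in the single-dose primary screen is 50% or more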
aDG glyco act: increases alpha dystroglycan glycosylation; Pro5-aDG cells, alpha-DG glycosylation AlphaScreen (IIH6); 0% Pro5, 100% B10-LARGE cell signal; activation, % at 10 µM; hit rate 0.22% among 360,000;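 active = activation of at least 8% versus controls, or a plate z-score of at least 8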;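 also: Pro5 are CHO cells carrying HIG-tagged alpha-DG that lacks glycosylation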
ADAM10 confirm: confirmation of inhibitors of human ADAM10; shares compounds with ADAM10 inh; ADAM10 QFRET peptide cleavage, EDANS fluorescence; inhibition, % at 6.95 µM; hit rate 1% among 2,100; AID 743208;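 active = inhibition above about 20% chosen separately for each screening run, limit read from the data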
ADAM17 counter: counter-screen for ADAM10 exosite inhibitors: inhibitors of human ADAM17 | inhibition, % at 6.95 µM | AID 743214 | ADAM17 QFRET peptide cleavage, EDANS fluorescence | hit rate 0.5% among 2,100 | shares compounds with ADAM10 inh;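 active = mean triplicate inhibition above the solvent-only control wells' mean plus 3 SD, cut at about 12% in these data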
Of the large screens only hits and unclear results are named; the others gave an inactive call (follow-up assays come after a bar, where shown). Most compounds without a hit are left out; they make up all but 4% or so of the library.

CC(=O)Nc1ccc(S(=O)(=O)NCCSCc2ccc(Cl)cc2Cl)cc1	ADAM10 inh 22 | ADAM10 confirm inactive | ADAM17 counter inactive
Cc1ccc(NC(=O)c2cccs2)cc1NC(=O)c1ccco1	none
CCOc1ccc(N2CC(C(=O)Nc3cc(Cl)ccc3-n3cncn3)CC2=O)cc1 (stereo not given)	none
Fc1ccccc1-c1n[nH]c(=S)n1N=Cc1ccc(OCc2ccccc2)cc1	ADAM10 inh 25 (no result: NR3A LBD binder, FAS-TE inh, aDG glyco act) | ADAM10 confirm inactive | ADAM17 counter inactive
COc1cccc(OC)c1C(=O)NC(=S)Nc1ccc2c(c1)OCCO2	none
CCOc1ccc(NC(=O)c2ccc3c(=O)n(-c4ccc(OC)cc4OC)c(=S)[nH]c3c2)cc1	ADAM10 inh 24 (no result: NR3A LBD binder) | ADAM10 confirm inactive | ADAM17 counter inactive
CCOC(=O)c1c(C)oc2ccc(NS(=O)(=O)c3cccs3)cc12	ADAM10 inh 21 | ADAM10 confirm inactive | ADAM17 counter inactive
COc1cccc(/C=N/c2oc(-c3ccccc3)cc2C#N)c1O	none
COC(=O)c1ccc2c(c1)C(=O)/C(=C/c1ccc(O)cc1)O2	none
Cc1ccc(N(C(C)C(=O)Nc2cc(Cl)ccc2Oc2ccccc2)S(C)(=O)=O)cc1 (stereo not given)	ADAM10 inh 22 | ADAM10 confirm inactive | ADAM17 counter inactive
CCOC(=O)c1c(CN2CCN(c3ccccc3)CC2)oc2cc(Br)c(O)cc12	ADAM10 inh 21 | ADAM10 confirm inactive | ADAM17 counter inactive
COc1ccccc1NC(=O)c1c(Nc2ccccc2F)sc(C(=O)Nc2cccc(Cl)c2)c1N	ADAM10 inh 27, ADAM17 inh 9.1, NR3A LBD binder 29 | ADAM10 confirm inactive | ADAM17 counter inactive
NC1=NC(=O)/C(=C/c2cccc(F)c2)S1	none
Cc1ccnc(NCc2cccc3ccccc23)c1	ADAM10 inh 23 | ADAM10 confirm inactive | ADAM17 counter inactive
O=C(CSc1nc2scc(-c3ccccc3)c2c(=O)[nH]1)NC1CCCCC1	none (no result: NR3A LBD binder, FAS-TE inh, aDG glyco act)
CCCc1ccc(Oc2cn[nH]c2-c2ccc(O)c(C)c2O)cc1	ADAM10 inh 32, ADAM17 inh 14 | ADAM10 confirm inactive | ADAM17 counter inactive
CC(C)[C@H](Nc1ccc(C(F)(F)F)cc1[N+](=O)[O-])C(=O)O	none
Cc1cc(NC(=O)CSc2nnc(-c3ccc(O)cc3)o2)no1	none
CCOC(=O)Cc1csc(NC(=O)COc2cccc(C)c2)n1	none
O=C1CC(c2ccccc2)=NN1c1nc(-c2ccccc2)cs1	none
COc1ccc(N2CCN(CCNS(=O)(=O)c3ccc(C)cc3)CC2)cc1	ADAM10 inh 86 | ADAM10 confirm inactive | ADAM17 counter inactive
CCOc1ccc(CCN2C(=S)N([C@@H](Cc3ccc(O)cc3)CN3CCC[C@@H]3CN3C(=S)NC[C@@H]3CC(C)C)C[C@@H]2Cc2ccccc2)cc1	ADAM10 inh 21 (no result: NR3A LBD binder) | ADAM10 confirm inactive | ADAM17 counter inactive
Nc1c(C(=O)NCc2cccnc2)sc(=S)n1-c1ccccc1	none
COc1ccccc1CNC(=O)C1CC2Cn3c(nc4cc5ccccc5cc43)C2N1C (stereo not given)	none
Cc1ccc(NS(=O)(=O)c2cc(C(=O)NCCSC3CCCCC3)ccc2C)cc1	ADAM10 inh 21 | ADAM10 confirm inactive | ADAM17 counter inactive
COc1ccc(C(O)c2nc(-c3ccc(F)cc3OC)cs2)cc1 (stereo not given)	none (no result: NR3A LBD binder)
Cc1cc(C)n2nc(SCc3ccccc3)nc2n1	ADAM10 inh 22 | ADAM10 confirm inactive | ADAM17 counter inactive
CSc1nnc(SCC(=O)NC(=O)c2ccccc2)s1	none
